Where “and” joins values, the source holds several entries; their conditions need not be identical. Identical values can stand only once. Compounds without any hit were thinned out: in the full panel of roughly 83,000, 20% have a hit.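 In brief: 96-well plates, 48 h treatment, single concentration, percent growth endpoint.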 Values without a mark were called inactive. Calls of active or inactive are those of the source. The calls were made as follows: active = growth percent below 10; inactive = the rest. Where a SMILES comes first, the peptide text is derived from it. [ ]: non-standard residue; d: D form. ξ: configuration not given here. ξD = NC(CC(=O)O)C(=O)O
Assays:
Assay in all cases: NCI-60 one-dose screen, 48 h (100 = growth as untreated, 0 = no growth, -100 = all killed)
Conditions in all cases: 10 µM unless noted
BT-549 breast = system: BT-549 breast
MDA-MB-435 melanoma = system: MDA-MB-435 melanoma
SW-620 colon = system: SW-620 colon
MCF7 breast = system: MCF7 breast
HCT-116 colon = system: HCT-116 colon
HCC-2998 colon = system: HCC-2998 colon
KM12 colon = system: KM12 colon
T-47D breast = system: T-47D breast

Work on NCC(=O)NC(CC(=O)O)C(=O)O (stereo not given) (H-Gly-[ξD]-OH) yielded a growth (BT-549 breast) of 102%, a growth (MDA-MB-435 melanoma) of 99.5% and a growth (SW-620 colon) of 98.9%. The growth (MCF7 breast) was 100%, the growth (HCT-116 colon) was 106% and the growth (HCC-2998 colon) was 110%. The growth (KM12 colon) was 107%.

In the case of CCCCCCCCC(=O)OCCCC(CCC(CCC1CCCO1)OC(=O)CCCCCCCC)OC(=O)CCCCCCCC (stereo not given), the growth (BT-549 breast) is reported as 92.7%, the growth (MDA-MB-435 melanoma) is reported as 104% and the growth (SW-620 colon) is reported as 99.8%. For the same molecule, the growth (MCF7 breast) was 100%, the growth (HCT-116 colon) was 92.4% and the growth (HCC-2998 colon) was 123%. The growth (KM12 colon) was 103%.

Nc1nc2ncc(CNc3ccc(C(=O)NC(CCC(=O)NC(CCC(=O)NC(CCC(=O)NC(CCC(=O)NC(CCC(=O)O)C(=O)O)C(=O)O)C(=O)O)C(=O)O)C(=O)O)cc3)nc2c(=O)[nH]1 (stereo not given) showed a growth (BT-549 breast) of 106%, a growth (MDA-MB-435 melanoma) of 111% and a growth (SW-620 colon) of 105%. The growth (MCF7 breast) was 98.7% and the growth (HCC-2998 colon) was 117%.

For CCOC(=O)NC(/C=C/c1ccccc1)NC(=O)OCC, the growth (BT-549 breast) was 107%, the growth (MDA-MB-435 melanoma) was 106% and the growth (SW-620 colon) was 100%. For the same molecule, the growth (MCF7 breast) was 101%, the growth (HCT-116 colon) was 93.6% and the growth (HCC-2998 colon) was 112%.

Nc1ccc(C(=O)/C=C/c2ccccc2)cc1 gave a growth (BT-549 breast) of 61.1%, a growth (MDA-MB-435 melanoma) of 96.8% and a growth (SW-620 colon) of 103%. It also gave a growth (MCF7 breast) of 73.3%, a growth (HCC-2998 colon) of 100% and a growth (KM12 colon) of 74.2%.

O=C(Cc1nc2cc(Cl)c(Cl)cc2nc1CC(=O)c1cccnc1)c1cccnc1 was tested, and the growth (BT-549 breast) was 2.99% (active), the growth (MDA-MB-435 melanoma) was 75.9% and the growth (SW-620 colon) was 90.3%. For the same molecule, the growth (MCF7 breast) was 29.6%, the growth (HCT-116 colon) was 52.7% and the growth (HCC-2998 colon) was 115%. The growth (KM12 colon) was 85.9%.

N#CCc1cccc2ccccc12 gave a growth (T-47D breast) of 105%, a growth (SW-620 colon) of 105% and a growth (MCF7 breast) of 87.4%. The growth (HCT-116 colon) was 106%, the growth (HCC-2998 colon) was 109% and the growth (KM12 colon) was 110%.

With COc1ccc(OC)c(Cc2cnc3nc(N)nc(N)c3c2C)c1 the growth (MCF7 breast) was 3.33% [100 µM] (active) and -100% [100 µM] (active).

In the case of N#C/C(=N\Nc1ccc(Cl)cc1)C(=O)C1CC1, the growth (BT-549 breast) is reported as 40.2%, the growth (MDA-MB-435 melanoma) is reported as 41% and the growth (SW-620 colon) is reported as 63.1%. For the same molecule, the growth (MCF7 breast) was 51.7%, the growth (HCT-116 colon) was 63.9% and the growth (HCC-2998 colon) was 72.1%. The growth (KM12 colon) was 56.2%.

CC1CC(C)(C)OB(OC(C)CC(C)(C)OB2OC(C)CC(C)(C)O2)O1 (stereo not given) gave a growth (BT-549 breast) of 77.7%, a growth (MDA-MB-435 melanoma) of 107% and a growth (SW-620 colon) of 117%. It also gave a growth (MCF7 breast) of 96.6%, a growth (HCT-116 colon) of 99.9% and a growth (HCC-2998 colon) of 93.3%.

In the case of CCSc1nc2ccccc2o1, the growth (T-47D breast) is reported as 106%, the growth (SW-620 colon) is reported as 106% and the growth (MCF7 breast) is reported as 99.5%. The growth (HCC-2998 colon) was 117% and the growth (KM12 colon) was 108%.

In the case of COc1cc(NC(=O)C2=C(C)NC(C)=C(C(=O)Nc3cc(OC)c(Cl)cc3OC)C2c2cccc([N+](=O)[O-])c2)c(OC)cc1Cl, the growth (BT-549 breast) is reported as 36.9%, the growth (MDA-MB-435 melanoma) is reported as 9.7% (active) and the growth (SW-620 colon) is reported as 46.4%. It also gave a growth (MCF7 breast) of 14.5%, a growth (HCT-116 colon) of 23.9% and a growth (HCC-2998 colon) of 15.6%. The growth (KM12 colon) was 18.3%.

In the case of c1ccc(-c2cc3cc4ccccc4cn3c2)cc1, the growth (MDA-MB-435 melanoma) is reported as 91.4%, the growth (SW-620 colon) is reported as 89.9% and the growth (MCF7 breast) is reported as 88.8%. It also gave a growth (HCT-116 colon) of 88%, a growth (HCC-2998 colon) of 121% and a growth (KM12 colon) of 86.2%.

Work on O=[N+]([O-])/C(=C/c1ccccc1)c1ccccc1 yielded a growth (BT-549 breast) of 93%, a growth (MDA-MB-435 melanoma) of 107% and a growth (SW-620 colon) of 107%. It also gave a growth (MCF7 breast) of 97.4%, a growth (HCT-116 colon) of 96.5% and a growth (HCC-2998 colon) of 94.1%.

For NNc1cccc([N+](=O)[O-])c1, the growth (BT-549 breast) was 93.6%, the growth (MDA-MB-435 melanoma) was 86.8% and the growth (SW-620 colon) was 63.2%. It also gave a growth (MCF7 breast) of 106%, a growth (HCT-116 colon) of 70.4% and a growth (HCC-2998 colon) of 110%. It also gave a growth (KM12 colon) of 52.5%.

In the case of O/N=C1\c2ccccc2-c2ccc(F)cc21, the growth (BT-549 breast) is reported as 97.4%, the growth (MDA-MB-435 melanoma) is reported as 114% and the growth (SW-620 colon) is reported as 112%. For the same molecule, the growth (MCF7 breast) was 25.6%, the growth (HCT-116 colon) was 98.3% and the growth (HCC-2998 colon) was 95.1%.

For CC(=O)Nc1ccc(C(=O)CCl)cc1, the growth (BT-549 breast) was 58.6%, the growth (MDA-MB-435 melanoma) was 14.4% and the growth (SW-620 colon) was -16.6% (active). For the same molecule, the growth (MCF7 breast) was 3.18% (active), the growth (HCT-116 colon) was 32.3% and the growth (HCC-2998 colon) was 102%. For the same molecule, the growth (KM12 colon) was 85.7%.

In the case of COc1ccc2nc3cc(Cl)ccc3c(NCCCCCN3CCCCC3)c2c1, the growth (BT-549 breast) is reported as 19%, the growth (MDA-MB-435 melanoma) is reported as -92% (active) and the growth (SW-620 colon) is reported as -27.4% (active). For the same molecule, the growth (MCF7 breast) was -33.5% (active), the growth (HCT-116 colon) was -61.5% (active) and the growth (HCC-2998 colon) was -76.7% (active). The growth (KM12 colon) was -12.8% (active).

For O=C/C=C/c1ccc([N+](=O)[O-])cc1, the growth (BT-549 breast) was 116%, the growth (MDA-MB-435 melanoma) was 108% and the growth (SW-620 colon) was 106%. The growth (MCF7 breast) was 90.3%, the growth (HCT-116 colon) was 80.6% and the growth (HCC-2998 colon) was 95.8%. For the same molecule, the growth (KM12 colon) was 101%.

For O=C(Cc1nc2cc(Cl)c(Cl)cc2nc1CC(=O)c1ccccc1)c1ccccc1, the growth (BT-549 breast) was 52%, the growth (MDA-MB-435 melanoma) was 67.4% and the growth (SW-620 colon) was 92.6%. The growth (MCF7 breast) was 9.51% (active), the growth (HCT-116 colon) was 56.8% and the growth (HCC-2998 colon) was 92.8%. The growth (KM12 colon) was 77.3%.

CCOC(=O)c1c(C)[nH]c2ccc(O)cc12 showed a growth (MDA-MB-435 melanoma) of 100%, a growth (SW-620 colon) of 105% and a growth (MCF7 breast) of 83.4%. The growth (HCT-116 colon) was 103%, the growth (HCC-2998 colon) was 107% and the growth (KM12 colon) was 86.4%.

In the case of O=[N+]([O-])c1ccc(Oc2ccccc2Cl)c([N+](=O)[O-])c1, the growth (MDA-MB-435 melanoma) is reported as 81.5%, the growth (SW-620 colon) is reported as 39.9% and the growth (MCF7 breast) is reported as 89.4%. It also gave a growth (HCT-116 colon) of 88.2%, a growth (HCC-2998 colon) of 112% and a growth (KM12 colon) of 89.2%.

From PubChem BioAssay (NCI)
